# According to PMC11062922 (Nature Chemical Biology, 2023):
# System: LATS1
# Design: species or system human, MV4-11 + K-562 + COLO205 + SK-N-BE2 + OVCAR-8
# Details: read-out: apparent Kd; compound concentrations:100 nM and 1000 nM (sheet 'Samples'); n = 1
row,Compound,potency estimated from few doses [nM]
1,NCCNS(=O)(=O)c1ccc(-c2ccnc3[nH]ccc23)cc1 [GSK977617A],121
2,O=C1NC(=O)C(N2CCc3ccccc32)=C1c1ccccc1Cl [SB-373598],994
3,CCn1c(-c2nonc2N)nc2c(C#CC(C)(C)O)nc(OCCNC)cc21.Cl [GSK949675A],401
4,CNC(=O)c1ccccc1Nc1nc(Nc2ccc(N3CCOCC3)cc2)ncc1Cl.Cl [GSK1576028A],132
5,CN1C[C@@H]2Cn3c(c(C4=C(c5cn(C)c6ccccc56)C(=O)NC4=O)c4ccccc43)C[C@H]2C1.Cl [RO0320234-001],1780
6,CCn1c(-c2nonc2N)nc2c(C#CC(C)(C)O)nc(OCCN)cc21.CCn1c(-c2nonc2N)nc2c(C#CC(C)(C)O)nc(OCCN)cc21.Cl.Cl [GSK902056A],70.2

# System: LCK
# Design: species or system human, MV4-11 + K-562 + COLO205 + SK-N-BE2 + OVCAR-8
# Details: read-out: apparent Kd; compound concentrations:100 nM and 1000 nM (sheet 'Samples'); n = 1
row,Compound,potency estimated from few doses [nM]
1,NCCNS(=O)(=O)c1ccc(-c2ccnc3[nH]ccc23)cc1 [GSK977617A],515
2,O=C1NC(=O)C(N2CCc3ccccc32)=C1c1ccccc1Cl [SB-373598],138
3,Cl.Cl.NCC(C(=O)Nc1cc(Br)c(-c2ccnc3[nH]ccc23)s1)c1ccccc1.NCC(C(=O)Nc1cc(Br)c(-c2ccnc3[nH]ccc23)s1)c1ccccc1 (stereo not shown) [GSK1269851A],519
4,CC(C)N1CCC(n2cnc(-c3ccc(F)cc3)c2-c2ccnc(N)n2)CC1 [SB-223132],880
5,CNC(=O)c1ccccc1Nc1nc(Nc2ccc(N3CCOCC3)cc2)ncc1Cl.Cl [GSK1576028A],234
6,CN1C[C@@H]2Cn3c(c(C4=C(c5cn(C)c6ccccc56)C(=O)NC4=O)c4ccccc43)C[C@H]2C1.Cl [RO0320234-001],134
7,Cc1ccc2c(-c3ccncc3)c(-c3ccc(F)cc3)nn2c1.Cl [GW461484A],730

# System: LYN
# Design: species or system human, MV4-11 + K-562 + COLO205 + SK-N-BE2 + OVCAR-8
# Details: read-out: apparent Kd; compound concentrations:100 nM and 1000 nM (sheet 'Samples'); n = 1
row,Compound,potency estimated from few doses [nM]
1,NCCNS(=O)(=O)c1ccc(-c2ccnc3[nH]ccc23)cc1 [GSK977617A],936
2,O=C1NC(=O)C(N2CCc3ccccc32)=C1c1ccccc1Cl [SB-373598],210
3,Cl.Cl.NCC(C(=O)Nc1cc(Br)c(-c2ccnc3[nH]ccc23)s1)c1ccccc1.NCC(C(=O)Nc1cc(Br)c(-c2ccnc3[nH]ccc23)s1)c1ccccc1 (stereo not shown) [GSK1269851A],586
4,CNC(=O)c1ccccc1Nc1nc(Nc2ccc(N3CCOCC3)cc2)ncc1Cl.Cl [GSK1576028A],1010
5,CN1C[C@@H]2Cn3c(c(C4=C(c5cn(C)c6ccccc56)C(=O)NC4=O)c4ccccc43)C[C@H]2C1.Cl [RO0320234-001],158
6,Cc1ccc2c(-c3ccncc3)c(-c3ccc(F)cc3)nn2c1.Cl [GW461484A],1010
